# Screening data deposited in PubChem by Sanford-Burnham Center for Chemical Genomics.
# A selection: hits, their analogues and other compounds. The true share with any hit is near 4%.
# TROY NFkB inh – blocks TROY-dependent signaling in reporter cells; inhibition, % at 10 µM; Q293 LMP1-TROYcd NF-kB luciferase reporter, 4 h; AID 1347056; hit rate 0.98% among 360,000;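 active = compounds whose plate-normalised and pattern-corrected inhibition of the luciferase reporter signal at the single screening dose is 50% or more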
# KKLEB tox – counter-screen for CF NF-kB inhibitors: cytotoxicity; KKLEB CF airway cells viability, ATPlite luminescence, overnight; hits give low values; cells stimulated with P. aeruginosa culture filtrate; activity change (cytotoxicity), % at 5 µM; hit rate 0.36% among 360,000; AID 602141;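 active = corrected activity change at or below -50% at 5 µM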
# Peg3 promoter – Peg3 promoter activity inhibition | HeLa PEG-Prom luciferase reporter, luminescence, overnight | inhibition, % at 20 µM | hit rate 1.7% among 360,000;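 active = inhibition of at least 50% at 20 µM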
# TWEAK-Fn14 inh – inhibitors of TWEAK-Fn14 interaction signaling. AID 1159606. hit rate 2% among 360,000. inhibition, % at 10 µM. TWEAK-stimulated Fn14 reporter cells, luciferase luminescence, 8 h; in the data active = inhibition above about 50%
# HIF-2a inh – inhibitors of HIF-2a; 786-0 RCC cells HIF-2a reporter, luciferase luminescence, overnight; hit rate 0.72% among 360,000; inhibition, % at 18.8 µM; AID 624352;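 active = inhibition of the luminescence signal of 40% or more relative to plate controls, in a single-dose primary screen at 18.75 µM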
# CF NFkB inh – inhibitors of cystic fibrosis induced NF-kB; KKLEB NF-kB-GFP reporter, PAF-induced, GFP fluorescence overnight; inhibition, % at 5 µM; hit rate 0.86% among 360,000;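 active = at least 50% inhibition at 5 µM, scaled per plate between neutral and stimulator controls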;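 also: PAF is a Pseudomonas aeruginosa culture filtrate used as stimulus; plate controls were PAF-stimulated DMSO wells for no effect and unstimulated DMSO wells for full effect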
# Mdm2 MdmX conf – confirmation of inhibitors of human Mdm2/MdmX interaction, set 2; inhibition, % at 8 µM; SaOS-2 split-luciferase Mdm2/MdmX complementation, luminescence; shares compounds with HIF-2a inh; AID 504601; hit rate 99% among 740;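 active = mean inhibition of the luminescence signal across two replicates at or above 26 percent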
# Target sequence (O15151 whole entry, looked up): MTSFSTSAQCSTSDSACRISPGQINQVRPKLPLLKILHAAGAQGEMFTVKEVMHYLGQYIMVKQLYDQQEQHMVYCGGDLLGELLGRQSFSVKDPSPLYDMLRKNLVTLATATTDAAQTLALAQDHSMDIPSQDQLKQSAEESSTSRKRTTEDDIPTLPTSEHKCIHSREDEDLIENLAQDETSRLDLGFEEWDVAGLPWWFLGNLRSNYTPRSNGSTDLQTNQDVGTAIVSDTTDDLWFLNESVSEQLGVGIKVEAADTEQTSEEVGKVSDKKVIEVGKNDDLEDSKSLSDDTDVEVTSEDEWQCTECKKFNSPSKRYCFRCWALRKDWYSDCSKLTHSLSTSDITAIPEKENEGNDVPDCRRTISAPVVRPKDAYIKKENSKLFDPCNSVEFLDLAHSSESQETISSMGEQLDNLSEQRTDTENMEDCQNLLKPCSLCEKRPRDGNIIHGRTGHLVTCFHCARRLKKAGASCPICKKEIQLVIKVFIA
# Target sequence (Q00987 whole entry, looked up): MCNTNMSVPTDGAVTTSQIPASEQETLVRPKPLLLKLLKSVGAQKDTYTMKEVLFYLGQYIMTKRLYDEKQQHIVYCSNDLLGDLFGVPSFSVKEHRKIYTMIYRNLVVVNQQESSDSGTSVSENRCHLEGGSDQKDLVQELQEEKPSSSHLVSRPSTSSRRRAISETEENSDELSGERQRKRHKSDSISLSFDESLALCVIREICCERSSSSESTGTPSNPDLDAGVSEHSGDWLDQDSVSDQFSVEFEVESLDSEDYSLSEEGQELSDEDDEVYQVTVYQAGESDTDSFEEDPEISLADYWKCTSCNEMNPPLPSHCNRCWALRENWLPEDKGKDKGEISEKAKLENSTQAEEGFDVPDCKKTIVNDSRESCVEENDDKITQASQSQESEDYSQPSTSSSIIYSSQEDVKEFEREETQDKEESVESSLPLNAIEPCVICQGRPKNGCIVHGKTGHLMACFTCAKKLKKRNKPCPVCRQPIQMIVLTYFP
# HIF-2a conf – HIF-2a inhibition, single concentration confirmation. shares compounds with HIF-2a inh. 786-0 RCC cells, HIF-2a luciferase reporter luminescence, overnight. inhibition, % at 18.8 µM. hit rate 56% among 1,800. AID 651580;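 active = mean inhibition across four replicates of at least 40 percent at the single tested concentration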
# HIF-1a counter – inhibits HIF-1a reporter, a counter-screen for HIF-2a inhibitors | shares compounds with HIF-2a inh | MiaPaCa-2 HIF-1a luciferase reporter, desferoxamine, overnight | inhibition, % at 18.8 µM | hit rate 72% among 1,800;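 active = mean inhibition of the reporter signal across four replicates at the single tested dose of 50% or more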
# Starred values were filed as active, the others as inactive; nt = not tested or not shown.
SMILES,TROY NFkB inh,KKLEB tox,Peg3 promoter,TWEAK-Fn14 inh,HIF-2a inh,CF NFkB inh,HIF-2a conf,HIF-1a counter,others
COc1ccccc1-c1cc(C(F)(F)F)nc(S(=O)(=O)CCCC(=O)NCc2ccc(F)cc2)n1,84*,-88*,107*,99*,80*,95*,71*,102*,Mdm2 MdmX conf=103*
O=C(Nc1cc(Cl)cc2c1-c1ccc(Cl)cc1C2O)C(Cl)Cl (stereo not drawn),21,8,95*,-90,45*,-63,-79,72*,
CCCNC(=O)C1(C)CCCN(C(=O)c2c(F)ccc(C)c2F)C1 (stereo not drawn),-1,-11,6,1,7,10,nt,nt,
CC(=O)N(C(C)=O)c1ccc(Oc2ccc(Oc3ccc(N(C(C)=O)C(C)=O)cc3)cc2)cc1,5,18,-84,39,68*,40,87*,50,
CCCn1c(C(C)Nc2nc(-c3ccc(C)cc3)cs2)nc2cc(Cl)c(Cl)cc21 (stereo not drawn),1,4,3,6,30,-22,nt,nt,
Cn1nnnc1N=N/C(=N/Nc1ccccc1)c1ccccc1,-46,-27,52*,-10,-74,30,nt,nt,Mdm2 MdmX conf=91*
O=C1CC(c2cc(F)ccc2F)c2cc3c(cc2N1)CCC3 (stereo not drawn),22,-17,9,10,20,18,nt,nt,
Cc1ccc2occ(/C=N/NC(N)=S)c(=O)c2c1,-42,13,-52,11,-30,-33,nt,nt,
N#Cc1c(SCC(=O)O)nc(N2CCCCC2)c2c1CCCC2,5,1,21,-4,29,-10,nt,nt,
N/C(=N\OC(=O)c1cc(Br)ccc1Cl)c1ccccn1,-2,-11,-114,41,-121,-4,nt,nt,
COc1cc(OC)cc(-c2cc3nc(C)c(CCC(=O)O)c(C)n3n2)c1,58*,-7,32,90*,82*,1,90*,86*,
Cc1nc(-c2ccc(C(F)(F)F)cc2)sc1C(=O)NN,-45,11,-105,-25,-128,-14,nt,nt,
Cc1cc(C(=O)CSc2nncs2)c(C)n1Cc1ccco1,-28,-2,-134,28,-89,-14,nt,nt,
COC(=O)C(Cc1cnc(Cl)s1)(C(=O)OC)c1ccccc1[N+](=O)[O-],9,-2,18,1,10,4,nt,nt,
Cc1c(CCC(=O)N[C@@H](CC(C)C)C(=O)O)c(=O)oc2cc3oc4c(c3cc12)CCCC4,-3,4,-59,38,65*,-18,75*,38,
CCn1c2ccccc2c2cc(NC(=O)CSc3nnc(-c4ccc(OC)cc4)n3N)ccc21,8,-13,34,-14,41*,12,3,31,
COc1ccccc1N(Cc1cc(=O)[nH]c2ccccc12)C(=O)c1ccccc1,82*,13,15,81*,67*,-19,-4,2,
CCC(CC)=N/N=C/c1c(O)n(CC)c2cc(C3=NNC(=O)CC3)ccc12,4,3,2,-44,17,-2,nt,nt,
COC(=O)c1ccc(-c2sc3nc(N4CCOCC4)c4c(c3c2N)CC(C)(C)OC4)o1,4,7,4,9,22,-14,nt,nt,
O=C(COc1ncnc2ccc(Br)cc12)Nc1ccc(N2CCOCC2)cc1,-11,2,3,3,11,0,nt,nt,
COC(=O)c1c(-c2ccccc2)csc1NC(=O)c1c(-c2ccccc2)noc1C,-18,-10,15,5,-4,-13,nt,nt,Mdm2 MdmX conf=99*
O=C(CN1CCN(Cc2ccccc2)CC1)Nc1ccc2c(c1)CCC2,9,-1,10,-5,14,-2,nt,nt,
Cn1ncc2c(O/N=C(\N)c3ccc(C(F)(F)F)cc3)ncnc21,13,-2,107*,-17,94*,7,-13,-51,
Cc1c(C(=O)NCC2CCCO2)oc2ccc(S(=O)(=O)N3CC(C)CC(C)C3)cc12 (stereo not drawn),3,-6,27,23,39*,-19,8,57*,
